# Test results: PubChem BioAssay (NCI)
# About 83,000 compounds went through this panel and 20% of them were active in at least one assay; those are over-represented in the sample as a whole.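 Single-concentration screen, 48 h exposure, 96-well plates. Endpoint: percent growth. Below 10 = active.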 Unmarked numbers belong to inactive results. The source made the active and inactive calls.
# Tests used:
# Assay in all cases: NCI-60 one-dose screen, 48 h (100 = growth as untreated, 0 = no growth, -100 = all killed)
# Conditions in all cases: 10 µM unless noted
# RPMI-8226 leukemia = test system: RPMI-8226 leukemia
# OVCAR-5 ovarian = test system: OVCAR-5 ovarian
# OVCAR-4 ovarian = test system: OVCAR-4 ovarian
# SK-OV-3 ovarian = test system: SK-OV-3 ovarian
# IGROV1 ovarian = test system: IGROV1 ovarian
# OVCAR-3 ovarian = test system: OVCAR-3 ovarian
# HS 578T breast = test system: HS 578T breast
# NCI/ADR-RES ovarian = test system: NCI/ADR-RES ovarian
# BT-549 breast = test system: BT-549 breast
# MDA-MB-435 melanoma = test system: MDA-MB-435 melanoma
# SW-620 colon = test system: SW-620 colon
# MCF7 breast = test system: MCF7 breast
# HCT-116 colon = test system: HCT-116 colon
# HCC-2998 colon = test system: HCC-2998 colon
# KM12 colon = test system: KM12 colon
# OVCAR-8 ovarian = test system: OVCAR-8 ovarian
# T-47D breast = test system: T-47D breast
SMILES,growth (RPMI-8226 leukemia),growth (OVCAR-5 ovarian),growth (OVCAR-4 ovarian),growth (SK-OV-3 ovarian),growth (IGROV1 ovarian),growth (OVCAR-3 ovarian),growth (HS 578T breast),growth (NCI/ADR-RES ovarian),growth (BT-549 breast),growth (MDA-MB-435 melanoma),growth (SW-620 colon),growth (MCF7 breast),growth (HCT-116 colon),growth (HCC-2998 colon),growth (KM12 colon),growth (OVCAR-8 ovarian),growth (T-47D breast)
CCCCCCCCCCCCCC,103%,108%,103%,104%,117%,122%,106%,96.9%,112%,104%,104%,91.1%,102%,97.8%,115%,–,–
O=C(N/N=C/c1ccc([N+](=O)[O-])o1)c1ccc(O)cc1,39.8%,78.7%,42%,63.8%,30.5%,23.4%,–,36.6%,59.4%,-79.5% (active),18.2%,26.1%,11.4%,62.9%,33%,17.6%,44.2%
C=C(COC(C)=O)[C@H]1CC/C(C)=C/CC/C(C)=C/CC[C@@]2(C)O[C@H]2C1,180%,99.2%,115%,125%,103%,–,108%,102%,105%,113%,112%,91.1%,98.2%,112%,98.6%,103%,109%
CC1=CCC2C1CC=C(C)C(CC[C@H]1[C@@](C)(O)CCC3OC(C)(C)[C@H](OC(=O)c4ccccc4)CC[C@@]31C)C2(C)C (some centres not stated),–,100%,71.5%,93.8%,102%,72.8%,110%,95%,106%,86.8%,80%,–,51.5%,97.9%,98.9%,87.4%,–
O=C1OCC2=C1C(c1ccccc1)c1cc3c(cc1N2CCO)CCC3 (configuration not stated),23.9%,26.1%,30%,-20.7% (active),12.4%,–,3.94% (active),-70.4% (active),-1.32% (active),-31.9% (active),21.5%,-3.45% (active),4.41% (active),–,11.2%,36.5%,37.8%
O=C(Nc1cccc(-n2ccc3c(NC(=O)c4ccccc4)nccc32)c1)c1ccc(Cl)c(Cl)c1,-51.3% (active),-36.4% (active),-88.7% (active),18.7%,-52.1% (active),-81.3% (active),–,-28.1% (active),-75.7% (active),-78.1% (active),–,-83.6% (active),-97.6% (active),-90.9% (active),-75.2% (active),–,-55.4% (active)
Cc1cc(O)ccc1Sc1ccccc1[N+](=O)[O-],82.5%,99.6%,90%,101%,90.6%,96.1%,80%,83%,–,57.7%,90.2%,118%,98.1%,97.5%,91.1%,97.1%,98.7%
CSc1nc(N)c2[nH]c(-c3cc4ccccc4[nH]c3=O)nc2n1,85.1%,119%,83.7%,66.1%,61.5%,119%,94.6%,94.8%,47.9%,–,90.1%,65.7%,53.9%,95%,96.9%,90.2%,72.9%
CCOC(=O)c1ccc2c(c1)[n+](=O)c(C(=O)c1ccc3ccccc3c1)c(C(F)(F)F)n2[O-],-66.8% (active),-98.5% (active),-65.8% (active),-100% (active),-82.9% (active),-99.6% (active),-45.7% (active),-86.4% (active),–,-78% (active),–,-93.1% (active),-100% (active),-97.6% (active),-92% (active),3.25% (active),-91.1% (active)
COc1ccc(-n2nc(C(=O)Nc3ccc(F)cc3)nc2-c2cc(OC)c(OC)c(OC)c2)cc1,96.8%,97.8%,90.5%,94.8%,98.1%,92.4%,89.3%,85%,73%,–,96.6%,91.8%,80.9%,–,96%,–,75.3%
FC(F)(F)c1cc(-c2nnc3n2N=C(Cl)CS3)cc(C(F)(F)F)c1,95.6%,114%,123%,99.9%,114%,116%,105%,99.1%,88.4%,–,89.7%,94.3%,90.5%,–,109%,–,84.5%
COc1ccc(-c2cc(-c3cc4ccccc4oc3=O)n(-c3ccccc3)n2)cc1,86.4%,91.1%,13.2%,76.7%,14%,68.2%,66.4%,69.5%,75.1%,100%,66.6%,76%,2.14% (active),103%,69.3%,–,73.1%
COc1nccc2c(Sc3ccccc3)nc(N)nc12,93.2%,107%,99.7%,114%,114%,119%,113%,106%,85.9%,–,109%,91.9%,97.6%,106%,113%,101%,107%
